Assay [1] can be described thus: IUF_NPC4_neurite_area_120hr: Leibniz Research Institute for Environmental Medicine (IUF) 120-hour Neuronal Morphology Assay for Neurite Area (NPC4) (AID 2284305). A digest of the protocol:
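hNPC spheres on PDL/laminin, N2 medium, 37C/5% CO2; dosed day 0, half-medium refresh day 3; fixed 120 h; TUBB3/Hoechst ICC, high-content imaging; neurite area = mean pixels per neuron (nuclei excluded); DMSO baseline, max 0.1%.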

Assay [2] in a line: IUF_NPC2-5_cytotoxicity_72hr: Cytotoxicity Assessment at 72 hours in the Leibniz Research Institute for Environmental Medicine (IUF) Neural Progenitor Cell Migration and Differentiation Assay for Cytotoxicity (NPC2-5) (AID 2284306).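 Note: LDH release into supernatant measured by resorufin fluorescence marking membrane damage.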 An outline of the steps: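 hNPC spheres (0.3 mm), PDL/laminin, DMEM/F12 3:1 + 1% N2; cpd from d0, 7 concs + SC, DMSO max 0.1%; half-medium refresh d3. Readout: supernatant LDH via resorufin fluorescence (RFU), 72 h; gain-of-signal fit.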

The nature of assay [3]: IUF_NPC2-5_cell_number_120hr: Cell Number Assessment at 120 hours in the Leibniz Research Institute for Environmental Medicine (IUF) Neural Progenitor Cell Migration and Differentiation Assay (NPC2-5) (AID 2284308; active = hit-call score of the fitted dose curve at least 0.9, where 1 is the maximum; inactive = score below 0.9;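 note: count of Hoechst-stained nuclei in migration zone around plated human neural progenitor spheres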). An outline of the steps:
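Cell number is taken as all Hoechst-positive nuclei detected in the area into which cells migrate out of the sphere, scored at 120 h and referenced to DMSO solvent control, which was kept at no more than 0.1%.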

Assay [4] is described as follows: IUF_NPC2-5_viability_120hr: Viability Assessment at 120 hours in the Leibniz Research Institute for Environmental Medicine (IUF) Neural Progenitor Cell Migration and Differentiation Assay (NPC2-5) (AID 2284312; active = hit-call score of the fitted dose curve at least 0.9, where 1 is the maximum; inactive = score below 0.9). An outline of the steps: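 Human fetal neural progenitor spheres (0.3 mm) plated on poly-D-lysine/laminin in N2 differentiation medium, exposed 120 h with half-medium refresh at day 3. Viability by alamar blue resazurin fluorescence; 7 concentrations, DMSO max 0.1%.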

Assay [5] can be described thus: CCTE_Mundy_HCI_iCellGluta_NOG_NeuriteLength: CCTE's Neurite Outgrowth Assay in iCellGluta cells for Neurite Length, Mundy Lab (AID 2284318). A digest of the protocol: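 Automated high-content imaging of betaIII-tubulin (Alexa Fluor-488) and Hoechst-stained cells gave neurite length, normalized to the DMSO baseline.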
Assay [6] in a line: IUF_NPC1_cytotoxicity_72hr: Cytotoxicity Assessment at 72 hours in the Leibniz Research Institute for Environmental Medicine (IUF) Neural Progenitor Cell Proliferation Assay (NPC1) (AID 2284332).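 Note: rising LDH signal means more cytotoxicity.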 An outline of the steps: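 LDH in supernatant, resazurin→resorufin fluorescence (RFU), 72 h exposure, no re-dosing. Cells: primary hNPC spheres, one per well, EGF+FGF medium, 37C/5% CO2, pH 7.2-7.6. Fit: positive direction vs baseline and dynamic range.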

Assay [7] can be described thus: CCTE_Deisenroth_5AR_NBTE_donor: CCTE's 5alpha-reductase NanoBRET Target Engagement Assay […], Deisenroth Lab (AID 2284319; active = hit-call score of the fitted dose curve at least 0.9, where 1 is the maximum; inactive = score below 0.9). Conditions: actives raise or lower the signal. A digest of the protocol:
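HEK293T cells transiently expressing SRD5A2-NanoLuc, exposed 5 h to chemicals (8 points, 10 nM - 29.9 uM), with testosterone tracer for the final 2 h. Donor luminescence at 460 nm read after Nano-Glo substrate plus extracellular NanoLuc inhibitor; bidirectional fit versus DMSO.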

Assay [8] can be described thus: CCTE_Deisenroth_5AR_NBTE_acceptor: CCTE's 5alpha-reductase NanoBRET Target Engagement Assay - Autofluorescence Screen, Deisenroth Lab (AID 2284321; active = hit-call score of the fitted dose curve at least 0.9, where 1 is the maximum; inactive = score below 0.9;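 note: compound fluorescence in the acceptor channel under 460 nm excitation flags autofluorescence artifacts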). Conditions: actives raise or lower the signal. A digest of the protocol: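 Chemicals diluted to a nominal 100 uM in DMSO were scanned at 460 nm excitation. Samples were read in three independent runs (n=3). Gain or loss of acceptor signal was fitted relative to DMSO.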

Another assay deals with SRD5A2 (gene 6716). Kind of assay: CCTE_Deisenroth_5AR_NBTE_ratio: CCTE's 5alpha-reductase NanoBRET Target Engagement Assay - Ratio, Deisenroth Lab (AID 2284322; active = hit-call score of the fitted dose curve at least 0.9, where 1 is the maximum; inactive = score below 0.9). Particulars: actives raise or lower the signal. A digest of the protocol:
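SRD5A2-NanoLuc HEK293T; cmpd 10 nM-29.9 uM, 3 h preinc + testosterone tracer 2 h; NanoBRET ratio 650/460; bidirectional fit vs DMSO.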
For orientation: BRET reads energy transfer from a luciferase to a nearby fluorophore.

A short description of assay [9]: VALA_TUBHUV_Agonist_CellCount: Viability Assessment in the VALA Sciences human Umbilical Vein Endothelial Tubule Formation (TUBHUV) Agonism Assay (AID 2284309). An outline of the steps: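 Viability endpoint by fluorescent imaging of fixed nuclear/CD31-stained HUVEC–HDF co-cultures. Readout is cell count, fitted upward against 0.1% DMSO. Compound exposure was 72 h in 10 ng/ml VEGF, after 3-day co-culture priming.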

Assay [10] in a line: VALA_MIGHUV2_WoundArea: VALA Sciences human Umbilical Vein Endothelial Cell Migration (MIGHUV) Assay, Area of Scratch Wound after Recovery (AID 2284316). An outline of the steps: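 Wound-area endpoint read by fluorescence imaging of Hoechst-stained nuclei after a 24 h recovery period following scratch of HUVEC monolayers (9000 cells/well). Chemicals dosed within 30 min post-scratch, triplicate 6-point series, 0.1% DMSO vehicle; Cytochalasin D positive control.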

Assay [11] in a line: VALA_MIGHUV1_ScratchOnly_CellCount: Viability Assessment in the VALA Sciences human Umbilical Vein Endothelial Cell Migration (MIGHUV) Assay, Scratch Wound Inhibited Recovery (AID 2284327). An outline of the steps:
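Hoechst-stained nuclei in the scratch wound were counted by high-content imaging after a 24 h recovery period. Scratched HUVEC monolayers received 6-point concentration series, triplicate, in 0.1% DMSO, fit against DMSO.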

A short description of assay [12]: VALA_TUBIPS_Antagonist_CellCount: Viability Assessment in the VALA Sciences human iPS-derived Endothelial Tubule Formation (TUBIPS) Antagonism Assay (AID 2284335).
For another assay, the system named is IYD (gene 389434). Put plainly: CCTE_GLTED_hIYD: CCTE's human Iodotyrosine Deiodinase (xIYD) Inhibition Assay, Great Lakes Toxicology and Ecology Division (GLTED) Lab (AID 2284317).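 Note: cell-free human IYD enzyme made in baculovirus insect cells; iodide freed from monoiodotyrosine measured by cerium arsenite color change at 420 nm.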 A digest of the protocol: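 Cell-free; baculovirus/insect-cell hIYD + MIT substrate + chemical, 3 h. Dowex column cleanup, then Ce4+/As3+ Sandell-Kolthoff read at A420 nm. Triplicate plates; normalized to 3-nitro-L-tyrosine (positive) and DMSO/NaOH (solvent).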

A short description of assay [13]: VALA_TUBIPS_Antagonist_TubuleLength: VALA Sciences human iPS-derived Endothelial Tubule Formation (TUBIPS) Antagonist Assay (AID 2284313). A digest of the protocol: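 Tubule length was quantified by high-content imaging of CD31- and nuclear-stained cells, with 0.1% DMSO as neutral and 100 uM suramin as inhibition control. Compounds were applied for 3 days, in 10 ng/ml VEGF, to cultures pre-grown 3 days.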

The nature of assay [14]: VALA_MIGHUV2_Bcatenin: VALA Sciences human Umbilical Vein Endothelial Cell Migration (MIGHUV) Assay, Nuclear Translocation of beta-Catenin after Recovery (AID 2284315). An outline of the steps:
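Nuclear beta-catenin imaged by immunofluorescence with Hoechst counterstain in fixed HUVEC, 24 h after scratch wounding and chemical addition. Six-point concentration-response in triplicate; activity scored as signal increase over 0.1% DMSO vehicle.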

Assay [15] in a line: VALA_TUBHUV_Antagonist_CellCount: Viability Assessment in the VALA Sciences human Umbilical Vein Endothelial Tubule Formation (TUBHUV) Antagonism Assay (AID 2284310). A digest of the protocol:
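Read-out is imaged cell count after nuclear and CD31 staining, fitted against 0.1% DMSO vehicle. Compounds were added for 3 days, in 10 ng/ml VEGF assay medium, to HUVEC–HDF co-cultures pre-grown 3 days.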

Assay [16] is described as follows: VALA_MIGHUV2_CellCount: Viability Assessment in the VALA Sciences human Umbilical Vein Endothelial Cell Migration (MIGHUV) Assay, Area of Scratch Wound after Recovery (AID 2284314). A digest of the protocol:
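Viability read-out: Hoechst-stained nuclei counted by fluorescence imaging after a 24 h recovery period in fixed, scratched HUVEC plates. Compound was dosed within 30 min of scratching at six concentrations (triplicate); DMSO at 0.1 % served as baseline.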

A short description of assay [17]: VALA_TUBHUV_Antagonist_TubuleLength: VALA Sciences human Umbilical Vein Endothelial Tubule Formation (TUBHUV) Antagonism Assay (AID 2284325). A digest of the protocol: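 Tubule length was imaged via CD31 immunofluorescence after a further 3-day compound exposure in 10 ng/ml VEGF, following 3-day pre-culture of HUVEC with HDF at 1:3. Vehicle 0.1% DMSO; suramin (100 uM) inhibition control.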

Values joined by “and” are separate entries in the source; they are usually repeats but may differ in a detail not shown here. Equal values may be shown once. Inconclusive results are not listed. Active and inactive are the calls of the source. Rule for the calls, unless noted: active = hit-call score of the fitted dose curve at least 0.9, where 1 is the maximum; inconclusive = response in the unintended direction; inactive = score below 0.9.

A word on the AC50: it is the midpoint of the concentration-response curve, whichever way the signal moves.

Consider `CCOP(=S)(OCC)OC(Cl)C(Cl)(Cl)Cl` (stereo unspecified), for which the result in [1], in [2], in assay [3], in assay [4], in assay [5] and in assay [6] was inactive.

Regarding `CCC(CC)Nc1c([N+](=O)[O-])cc(C)c(C)c1[N+](=O)[O-]`, the molecule was called inactive (in assay [7]; in assay [8]; with SRD5A2 (gene 6716)).

`CN(C)[C@@H]1C(=O)C(C(N)=O)=C(O)[C@@]2(O)C(=O)C3=C(O)c4c(O)cccc4[C@@](C)(O)[C@H]3[C@H](O)[C@@H]12`: the molecule was classed as inactive (in assay [2]; in [9]; in assay [4]; in assay [7]; in [8]; in the assay with SRD5A2 (gene 6716)). For the same molecule, the outcome in assay [11], in assay [6] and in assay [12] was inactive. Moreover, the AC50 is 72.5 µM (active) in assay [3], 50 µM (active) in [10] and 24.6 µM (active) in assay [5].

With `COP(=O)(OC)C(O)C(Cl)(Cl)Cl` (stereo unspecified), the AC50 in assay [1] was 5.08 µM (active). For the same molecule, the outcome in [2], in assay [3], in assay [4] and in assay [6] was inactive.

For `CSC1=N[C@@](C)(c2ccccc2)C(=O)N1Nc1ccccc1`, the outcome in assay [1], in assay [2], in [3], in assay [4], in assay [5] and in assay [7] was inactive. In addition, the molecule was classed as inactive (in assay [8]; in the assay with SRD5A2 (gene 6716); in assay [6]).

As to `CC[C@H](C)[C@H]1O[C@]2(C=C[C@@H]1C)C[C@@H]1C[C@@H](C/C=C(\C)[C@@H](O[C@H]3C[C@H](OC)[C@@H](O[C@H]4C[C@H](OC)[C@@H](NC)[C@H](C)O4)[C@H](C)O3)[C@@H](C)/C=C/C=C3\CO[C@@H]4[C@H](O)C(C)=C[C@@H](C(=O)O1)[C@]34O)O2`, the concentration at half-maximal activity (AC50) in [1] was 1.04 µM (active) and 5.11 µM (active); in assay [2] it was 1.88 µM (active) and 4.62 µM (active); in assay [3] it was 836 nM (active) and 2 µM (active); in assay [4], 1.14 µM (active) and 2.1 µM (active); in [5], 0.811 µM (active); in assay [7], 14.2 µM (active). Moreover, the concentration at half-maximal activity (AC50) in assay [8] is 10 µM (active); with SRD5A2 (gene 6716), 16.6 µM (active); in assay [6], 18.5 µM (active) and 3.79 µM (active).

As to `CC(C)[C@H](C(=O)O[C@H](C#N)c1cccc(Oc2ccccc2)c1)c1ccc(Cl)cc1`, in the assay with IYD (gene 389434), the molecule was called inactive.

Regarding `CCCOCC(=Nc1ccc(Cl)cc1C(F)(F)F)n1ccnc1`, the call with IYD (gene 389434) was inactive.

As to `CN1COCN(Cc2cnc(Cl)s2)C1=N[N+](=O)[O-]`, the result in [1], in [2], in assay [3], in assay [4], in [5] and in [6] was inactive.

With `S=C1NCCN1`, the outcome in assay [1], in assay [2], in assay [3], in assay [4], in assay [13] and in assay [14] was inactive. The call in [10], in assay [5] and in assay [6] was inactive.

In the case of `CC(=NC#N)N(C)Cc1ccc(Cl)nc1`, the outcome in assay [1], in assay [2], in [3], in assay [4] and in [6] was inactive.

With `CCCCSP(=O)(SCCCC)SCCCC`, the outcome (in assay [1]; in assay [2]; in assay [3]; in [4]; in the assay with IYD (gene 389434); in assay [5]) was inactive. Also, the AC50 in [6] was 82.5 µM (active).

In the case of `CCOC(=O)CC(SP(=O)(OC)OC)C(=O)OCC` (stereo unspecified), the result in [1], in assay [2], in [3], in assay [4] and in [6] was inactive.

Regarding `O=[N+]([O-])c1cc(C(F)(F)F)c(Cl)c([N+](=O)[O-])c1Nc1ncc(C(F)(F)F)cc1Cl`, the AC50 was 1.13 µM (active) in [1]; 3.71 µM (active) in assay [2]; 1.1 µM (active) in [3]; 1.4 µM (active) in assay [4]; 0.714 µM (active) in assay [5]; 21.9 µM (active) in [6]. Further, the result in assay [9], in assay [15], in assay [16] and in assay [17] was inactive.

`C[Si](Cn1cncn1)(c1ccc(F)cc1)c1ccc(F)cc1`: the result (in assay [7]; in assay [8]; in the assay with SRD5A2 (gene 6716)) was inactive.

(Values after PubChem BioAssay (EPA / NIEHS).)
